Among the data in article PMC7819943, “Rice protein-binding microarrays: a tool to detect cis-acting elements near promoter regions in rice” are binding signal values, retold here.

Over roughly 68,000 sequences, “fluorescence intensity (a.u.)” has its median near 9,100; the highest 2% begin near 16,000. What follows is part of a selection rich in the highest values, with near analogues and random picks from the rest.

OsWRKY34, sequence (Q0JBA9 entry or part of it): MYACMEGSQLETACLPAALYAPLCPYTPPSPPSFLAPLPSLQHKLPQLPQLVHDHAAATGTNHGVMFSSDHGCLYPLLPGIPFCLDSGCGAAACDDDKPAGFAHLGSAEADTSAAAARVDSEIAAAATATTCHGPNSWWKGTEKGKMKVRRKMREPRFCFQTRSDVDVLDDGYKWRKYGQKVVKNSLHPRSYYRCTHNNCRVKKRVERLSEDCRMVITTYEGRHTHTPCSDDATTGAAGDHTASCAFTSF

This assay concerns the target OsWRKY34 (Oryza sativa, UniProt Q0JBA9 1-250). The assay is described as follows: protein-binding microarray (RPBM); PBS, 2% BSA, 51.3 ng/ul salmon testes DNA, 50 uM zinc acetate, 200 nM TF, 25 C, 1 h; high values mean tight binding. Particulars: protein: recombinant; tags: N-terminal polyhistidine and DsRed monomer fusion (pET32a); label: CyDye5-dUTP incorporated in the synthesized complementary strand; 3' TTTTT single-stranded linker to array surface; dsDNA, one strand shown. In a few lines:
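Binding signal here means per-feature fluorescence intensity in arbitrary units. The values were read on an Axon 4000B scanner after a custom Agilent array, double-stranded by primer extension with Cy5-dUTP, was incubated with 200 nM protein at 25 °C for 1 h in PBS with 2% BSA, salmon testes DNA and 50 µM zinc acetate, then washed. The proteins were transcription factors with an N-terminal polyhistidine tag and DsRed, expressed in E. coli BL21-CodonPlus and purified on Ni–NTA.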
As to “GGGAAAGTGGTTGGCGGATATTCTTGTTTTCTTTTTTTGTCGGAGTCACCTAGTGCAG”, the binding signal is 12500 fluorescence intensity (a.u.).

“CTCCCTCCGTTTCTAAATATTTGATACCGTTGACTTTTTACGGAGTCACCTAGTGCAG”: the binding signal is 22300 fluorescence intensity (a.u.).

In the case of “AGCCAGCCCAAAAGCCACGCCGTCCACTCCATCTCCGCCTCGGAGTCACCTAGTGCAG”, the binding signal is 8440 fluorescence intensity (a.u.).

With “TGTTTTATTTTTAGGATACTTCTACCTTTTTTCGCTTTGACGGAGTCACCTAGTGCAG”, the binding signal was 9510 fluorescence intensity (a.u.).

As for “GCCAGTTAGGGACCTAGGGACTTGGGTTGGGCGGGAACTTCGGAGTCACCTAGTGCAG”, the binding signal is 14100 fluorescence intensity (a.u.).

“GCCGTTGACTTTTTATCCAACGTTTGATCATTCGTCTTATCGGAGTCACCTAGTGCAG”: the binding signal was 40800 fluorescence intensity (a.u.).

Turning to “ATACTCGAGATGGGCGCTTGGTACTTGCATGTTTCCATTCCGGAGTCACCTAGTGCAG”, the binding signal was 8680 fluorescence intensity (a.u.).

Turning to “AGTAGGAGGGTGGGTATTTGCAACAAAATGACTTATGAGGCGGAGTCACCTAGTGCAG”, the binding signal is 12800 fluorescence intensity (a.u.).

Regarding “TCCCTTCCCTGTTCCTGGCGACGTGTCACCTTCTTATTCGCGGAGTCACCTAGTGCAG”, the binding signal was 8050 fluorescence intensity (a.u.).

As for “TGCTTGTGGTTTGTATGGAGTTTGGGTGAAGTGTCACGTACGGAGTCACCTAGTGCAG”, the binding signal was 9660 fluorescence intensity (a.u.).

In the case of “CTATTGGCTCATACCTTTTTTCAGTGGCTGGGTGTAGGTTCGGAGTCACCTAGTGCAG”, the binding signal is 8840 fluorescence intensity (a.u.).

As to “TATACGACGCCGTTGACTTTTTAAGATACGTTAGACCATTCGGAGTCACCTAGTGCAG”, the binding signal is 20300 fluorescence intensity (a.u.).

With “ACCCTCCGTTTCTAAATATTTAACACCGTTGACTTTTTAGCGGAGTCACCTAGTGCAG”, the binding signal is 23700 fluorescence intensity (a.u.).

As to “CTAGATTTTTTGGTGACATTTTTTAGTTGGTGTGCACGTGCGGAGTCACCTAGTGCAG”, the binding signal was 10200 fluorescence intensity (a.u.).

For “TCGGCTTGGTGGGGCTGGAGAACGTCTTTTCTCAATTGTGCGGAGTCACCTAGTGCAG”, the binding signal was 22000 fluorescence intensity (a.u.).

For the sequence “TTCTTCCCAGATCGTGCTTCTCCCACTCGGATCAGCCGCCCGGAGTCACCTAGTGCAG”, the binding signal is 8110 fluorescence intensity (a.u.).

As for “TTTCTTTTCATATATTTTTGTTTATTTTCTCTCATTTCTCCGGAGTCACCTAGTGCAG”, the binding signal is 11300 fluorescence intensity (a.u.).

In the case of “ATTGACTTTTTCTTACACTGTTTAACCATTCGTCTTATTCCGGAGTCACCTAGTGCAG”, the binding signal is 14000 fluorescence intensity (a.u.).

As for “TTCACAATGTAAGCCATTCTAGCATTTTCCATATTTATATCGGAGTCACCTAGTGCAG”, the binding signal was 8240 fluorescence intensity (a.u.).

As for “CTGCGGCGAGAGGTGGGAGGCGGGGCGGTTGTACGTGTGCCGGAGTCACCTAGTGCAG”, the binding signal was 11000 fluorescence intensity (a.u.).

Turning to “ATTTCACATGGCAAGATCCACGATGACTGAATTATCACACCGGAGTCACCTAGTGCAG”, the binding signal is 8200 fluorescence intensity (a.u.).

Take “GCCTCGTCCACTCCACCACGCCGCCGAAAGCCGCAACTCTCGGAGTCACCTAGTGCAG”: the binding signal is 9580 fluorescence intensity (a.u.).

“ATATAGCTTGCTTGTTCGGTTGTTCCACTGTTCCGTGAGGCGGAGTCACCTAGTGCAG”: the binding signal was 8310 fluorescence intensity (a.u.).

Turning to “GGTTCTCTTTTCTTTTCTTTTCTTTTCTCCTGGAGTTTTTCGGAGTCACCTAGTGCAG”, the binding signal is 9120 fluorescence intensity (a.u.).

Turning to “CACCACCCAGATCTGTCTCGTCTCTGTTCTTGCCTTCGCTCGGAGTCACCTAGTGCAG”, the binding signal is 11900 fluorescence intensity (a.u.).

Consider “AAATTTTGACTCCTTCAGTTAATGATTTTCGTATACAAATCGGAGTCACCTAGTGCAG”, for which the binding signal was 8180 fluorescence intensity (a.u.).

Consider “GATTATTTGCTTTACGGTTTTTTAAAAAAATTTCTTCATACGGAGTCACCTAGTGCAG”, for which the binding signal was 9590 fluorescence intensity (a.u.).

For “CGTTTCAAAATATTTAACACCGTTGACTTTTTAGTACGTGCGGAGTCACCTAGTGCAG”, the binding signal is 31100 fluorescence intensity (a.u.).

For the sequence “TGTCTTGGTCTTGTGGCGTTTATTGTTGCCGTCTGAGCGACGGAGTCACCTAGTGCAG”, the binding signal was 11000 fluorescence intensity (a.u.).

Turning to “TTCACGTTCAATGTTTGACCGTTCGTCTTATTTGAAAATTCGGAGTCACCTAGTGCAG”, the binding signal was 8550 fluorescence intensity (a.u.).

As to “CCCAACCTCGCCGTCGCCGTCGCCGTCGCCGCCGTCTCCGCGGAGTCACCTAGTGCAG”, the binding signal is 10000 fluorescence intensity (a.u.).

With “ACCTTTTTAAATATTTGACACTGTCGACTTTTTAGCACATCGGAGTCACCTAGTGCAG”, the binding signal is 9730 fluorescence intensity (a.u.).

As to “TGCTCTTTTTTTCTTGATTATAACCTTCCGGGGTAGTTTTCGGAGTCACCTAGTGCAG”, the binding signal is 8720 fluorescence intensity (a.u.).

Consider “GAAGAGGAGGAGGAGGAGGAGGAGGAGGAGGGGATCAATGCGGAGTCACCTAGTGCAG”, for which the binding signal was 8350 fluorescence intensity (a.u.).

In the case of “ATATTTGACGCCGTTGACTTTTTTAAACATATTTAACTGTCGGAGTCACCTAGTGCAG”, the binding signal is 14600 fluorescence intensity (a.u.).

Regarding “TAATGTATTCCGGCAAATGAATATGTTGTTTGACTTTTTTCGGAGTCACCTAGTGCAG”, the binding signal is 10300 fluorescence intensity (a.u.).

In the case of “GAGGTAGTGGTTTAGAGGAGGAGGCGGAGAAGAGGAGGGACGGAGTCACCTAGTGCAG”, the binding signal is 9020 fluorescence intensity (a.u.).

On to “GATGTGTTGGCTGTCTTTGTTTTTTTTTTCCTGGTTTACCCGGAGTCACCTAGTGCAG”, for which the binding signal is 14000 fluorescence intensity (a.u.).

For “GTTGACTTTTTAGCACGTGTTTGACCGTTCGTCTTATTAACGGAGTCACCTAGTGCAG”, the binding signal was 9780 fluorescence intensity (a.u.).

As to “CCGTTGACTTTTTAGTACATGTTTAACCGTTCGTCTTATTCGGAGTCACCTAGTGCAG”, the binding signal is 38600 fluorescence intensity (a.u.).

For the sequence “AATTGGGAAAATTGGAACCGTGCCACTCCATCATGTTTTCCGGAGTCACCTAGTGCAG”, the binding signal is 8210 fluorescence intensity (a.u.).

With “TGGTTGTGTTCTTGTTGGCTTATACCTTTTTTATGTTTTGCGGAGTCACCTAGTGCAG”, the binding signal was 9260 fluorescence intensity (a.u.).
